# Hits are enriched below; roughly 19% of the tested compounds scored in any of these assays.
# TGFb inhibitor: TGF-b pathway inhibition; HepG2 CAGA-GFP TGF-b/SMAD3 reporter, GFP fluorescence, 18 h; TGF-beta stimulated, 500 pg/mL final; Potency, µM (highest dose often 46.1 µM), inactives show at the highest dose activity, negative = inhibition, most hits filed as inhibitors; actives 1.2% (n = 410,000); also: potency is read from the fitted curve at half-maximal effect; % is scaled to controls: 0 for no effect and ±100 for the full control effect; nearly all actives have a fitted effect of over 65% in size
#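 Cell-based qHTS in HEPG2 carrying a CAGA-GFP Smad reporter; compounds added before 500 pg/mL final TGF-beta, 18 h incubation at 37 degrees C, GFP fluorescence quantified per cell by imaging cytometry.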
# DT40 TDP1 CPT: growth inhibition of DT40 Tdp1-/-;hTDP1 cells with camptothecin (screen for TDP1 inhibitors). Potency, µM (titrated, usually from 46.2 µM), for the others: at the highest dose activity change, negative = growth inhibition, most hits filed as inhibitors. AID 686979. chicken DT40 Tdp1-/-;hTDP1 cells + 20 nM CPT, ATP luminescence, 48 h. actives 12% (n = 420,000); also: potency is read from the fitted curve at half-maximal effect; % is scaled to controls: 0 for no effect and ±100 for the full control effect; nearly all actives have a fitted effect of over 55% in size
#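 Chicken DT40 Tdp1-/- cells complemented with human TDP1, 400 cells/well, exposed to compounds plus 20 nM camptothecin for at least 48 h at 37 C; viability read as ATP content by CellTiter-Glo luminescence.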
# IL-1B inflam inh: inhibitors of inflammasome signaling (IL-1 beta secretion). actives 4.7% (n = 360,000). THP-1 LPS/ATP IL-1B secretion, AlphaLISA, 16 h; hits give low values. activity change, % at 57.5 µM; in the data active = activity change below about -50%; inconclusive = mostly about -30% to -49%; also: % is scaled to controls: 0 for no effect and ±100 for the full control effect
#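 THP-1 cells pretreated 1 hr with compounds (up to 57.5 uM final), then stimulated with LPS (250 ng/mL final) plus ATP (1.25 mM final); secreted IL-1B measured by AlphaLISA after 16 hr, decreased signal indicating inhibition.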
# DT40 TDP1 no CPT: qHTS for Inhibitors of human tyrosyl-DNA phosphodiesterase 1 (TDP1): qHTS in cells in absence of CPT | Potency, µM (series often up to 46.2 µM), for the others: at the top dose activity change, negative = growth inhibition, actives largely listed as inhibitors | DT40 Tdp1-/- hTDP1 cells, no CPT, ATP luminescence, 48 h | AID 686978, 2013 | actives 15% (n = 420,000); also: potency is read from the fitted curve at half-maximal effect; % is scaled to controls: 0 for no effect and ±100 for the full control effect; nearly all actives have a fitted effect of over 55% in size
#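 Readout: luminescence from CellTiter-Glo after 30 min in the dark at RT. Cells: DT40 Tdp1-/- with stable hTDP1, 400/well. Exposure: compounds alone, ≥48 hr, 37 °C.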
# HepG2 viability: kills HepG2 cells in TGF-b inhibitor counter-screen. HepG2 CAGA-GFP viability, ATP luminescence, 18 h. Potency, µM (series often up to 46.1 µM), for inactives: at the top dose activity change, negative = cytotoxicity, usual class: cytotoxic. actives 0.76% (n = 410,000). AID 588856; also: potency is read from the fitted curve at half-maximal effect
#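 HepG2 CAGA-GFP cells (1000/well, DMEM with 1% FBS) received compound, then TGF-beta at 500 pg/mL final, and were incubated 18 hours at 37 degrees C. Viability was read by CellTiter-Glo luminescence. Media-only wells were set as complete cell-killing and DMSO as no toxicity.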
# TDP1 inh: blocks human tyrosyl-DNA phosphodiesterase 1; AID 485290; recombinant TDP1, AlphaScreen DNA substrate cleavage; Q9NUW8; Potency, µM (series often up to 130 µM), for inactives: at the top dose activity change, negative = inhibition, actives largely listed as inhibitors; actives 0.28% (n = 350,000); also: potency is read from the fitted curve at half-maximal effect; % is scaled to controls: 0 for no effect and ±100 for the full control effect; nearly all actives have a fitted effect of over 40% in size
# Target sequence (Q9NUW8 whole entry, looked up): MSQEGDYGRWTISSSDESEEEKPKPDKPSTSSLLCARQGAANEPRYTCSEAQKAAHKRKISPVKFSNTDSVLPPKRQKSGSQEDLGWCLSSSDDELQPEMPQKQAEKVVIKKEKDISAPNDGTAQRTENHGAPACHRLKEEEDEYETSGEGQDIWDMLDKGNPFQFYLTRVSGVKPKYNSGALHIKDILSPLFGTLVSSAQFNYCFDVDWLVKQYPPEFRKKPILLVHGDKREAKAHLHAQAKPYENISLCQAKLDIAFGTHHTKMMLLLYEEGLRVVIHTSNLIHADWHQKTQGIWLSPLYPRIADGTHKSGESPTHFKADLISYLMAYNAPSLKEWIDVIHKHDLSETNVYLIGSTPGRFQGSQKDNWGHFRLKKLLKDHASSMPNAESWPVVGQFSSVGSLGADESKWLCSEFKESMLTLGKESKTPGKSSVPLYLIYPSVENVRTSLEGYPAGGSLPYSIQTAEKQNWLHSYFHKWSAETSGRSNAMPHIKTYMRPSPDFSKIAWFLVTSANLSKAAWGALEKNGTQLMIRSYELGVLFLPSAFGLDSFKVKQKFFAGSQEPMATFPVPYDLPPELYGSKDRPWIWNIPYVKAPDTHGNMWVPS
#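 Recombinant human Tdp1 (E. coli-expressed, 1 nM final) preincubated with compounds 15 min at room temperature, then 5'-biotin/3'-phosphotyrosine-FITC DNA substrate (15 nM final) added for 5 min. AlphaScreen beads (10 ug/ml final) added 10 min; cleavage lowers signal.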
# Active calls of the source: *; ? = inconclusive; . = no result given; [ ] = another dose, or the depositor's remark. Unless noted, calls follow the shape of the dose curve; as a rule, active = well fitted curve in the direction sought with a large enough effect; inconclusive = small, poorly fitted or top-dose-only effect, or another doubt; inactive = no such curve, though single readings can be large; an effect the other way counts as inactive or inconclusive.
SMILES,TGFb inhibitor,DT40 TDP1 CPT,IL-1B inflam inh,DT40 TDP1 no CPT,HepG2 viability,TDP1 inh
CN1CCC(N(C)S(=O)(=O)c2ccc(NC(=O)COc3ccc(Br)cc3Cl)cc2)CC1,?,25.9µM*,-62.7*,16.4µM*,-83.4%,.
COc1ccc(S(=O)(=O)Nc2cc(OC)cc3cccnc23)cc1,.,.,.,.,.,22.1%
CN1CCC2(CCN3CCc4c(oc5ccccc45)C3C2)N(C)C1=O (stereo not given),.,.,.,.,.,-4.7%[56.1 µM]
CCN(CC)c1nn2c(=O)c(C(=O)NCc3cccc(OC)c3OC)cnc2s1,-10.6%,?,.,?,-21.0%,1.9%
COc1cc(SC)ccc1C(=O)NCCOc1ccc(F)cc1,-2.8%,?,-6.5,16.4µM*,2.8%,2.2%
CCc1ccccc1NC1=NCC(=O)N1C1CCCC1,-1.7%,23.1µM*,2.3,?,-3.4%,0.0%
COc1ccccc1N1CCN(C(=O)COc2ccc(Cl)cc2Br)CC1,?,?,?,?,-35.6%,4.2%
CCOc1ccc(C(=O)NC(=S)Nc2ccccc2N2CCCCC2)cc1[N+](=O)[O-],-8.1%,18.4µM*,1.6,?,-3.6%,3.4%
CCCN(CC(=O)Nc1ccccc1OC)C(=O)c1ccncc1,7.7%,-2.1%,1.8,-4.8%,-5.0%,5.9%[0.0935 µM]
CC(CCc1ccc(O)cc1)NC(c1ccccc1)c1ccc(Cl)cc1 (stereo not given),?,?,-100.3*,?,11.2µM*,3.7%
COc1ccc(Cn2c(-c3ccc(C)cc3)c[n+]3ccccc23)cc1,?,1.03µM*,0.0,0.92µM*,-28.1%,5.4%
O=C(OCC(=O)N(CCc1ccccc1)Cc1ccccc1)c1ccccc1NCCO,1.0%,?,11.7,?,-1.8%,-5.0%
CCCCNC(=O)Cn1c(=O)cc(C)c2c(C)nn(-c3ccc(CC)cc3)c21,?,-16.5%,.,-18.3%,-14.1%,1.9%
COc1ccc(NC(=O)N(CCc2ccccc2)Cc2cc3c(C)cc(C)cc3[nH]c2=O)cc1,4.0%,?,-14.2,?,-15.1%,6.8%
COc1cc(C(=O)Oc2ccccc2OC(=O)c2cc(OC)c(OC)c(OC)c2)cc(OC)c1OC,0.0%,6.1%,40.1,11.5%,9.8%,.
O=C(NNC1=Nc2ccccc2SC1)c1ccccc1F,1.9%,?,-12.4,?,10.5%,6.2%
COc1ccc2[nH]c3c(c2c1)CCN1C(=O)N([C@@H](C)C(=O)NC2CCN(Cc4ccccc4)CC2)C(=O)[C@]31C,?,16.4µM*,-22.4,16.4µM*,-24.4%,.
Cc1ccccc1C(=O)Nc1ccc2nc(SCCOc3ccccc3)sc2c1,-13.3%,?,.,?,0.5%,1.6%
O=C(CCn1c(=O)c2ccccc2n(CC(=O)Nc2cccc(F)c2)c1=O)NCCc1ccccc1,-2.4%,4.7%,.,-28.4%,-2.3%,0.0%
CC[C@H](C)[C@H]1CNC(=O)C(=O)N1CC1CCN(CCCc2ccc(OC)c(OC)c2)CC1,-0.3%,-2.2%,15.7,-4.7%,-7.7%,.
Nc1cc([N+](=O)[O-])ccc1N1C(=O)CCCC1=O,-7.7%,-4.1%,-4.9,-3.2%,2.2%,20µM*
CCn1cc(CN2CCOc3ccc(C(O)C4CCCCC4)cc3C2)c(C)n1 (stereo not given),.,-9.0%[9.04 µM],.,?,.,.
O=C1C(Cl)=C(Nc2ccc(O)cc2)C(=O)c2ccccc21,?,20.6µM*,-104.7*,?,5.62µM*,3.7%
CCc1ccc(CNC(=O)CCCn2ccc3cc(S(=O)(=O)N4CCCC4)ccc32)cc1,?,4.61µM*,.,4.11µM*,-29.8%,2.8%
Cc1cccc(C(=O)N2CCN(c3ncnc4c3cnn4-c3ccccc3)CC2)c1,9.8%,?,-56.6*,?,3.2%,2.5%
SMILES,TGFb inhibitor,DT40 TDP1 CPT,IL-1B inflam inh,DT40 TDP1 no CPT,HepG2 viability,TDP1 inh
CCCCc1nn2c(=O)cc(COC(=O)c3cccc(NC(=O)CCc4ccccc4)c3)nc2s1,?,-10.1%,.,-9.3%,-21.7%,1.2%
CCOc1cc2sc(N3CCC(C(=O)Nc4cc(C)cc(C)c4)CC3)nc2cc1Br,-13.0%,20.6µM*,.,-54.1%,8.8%,-2.0%
CC(=O)c1cccc(NS(=O)(=O)c2ccc3c(c2)N(C(C)=O)CCO3)c1,-1.3%,?,30.9,20.6µM*,-15.0%,3.5%
COc1cccc(OCCOc2c(OC)cccc2OC)c1,-9.6%,-27.3%,-59.7*,?,-5.7%,-8.8%
COc1ccc(-n2c(CNC(=O)c3cccc(OC)c3OC)nnc2SC)cc1,.,-1.3%[9.04 µM],.,-12.7%,.,.
CCOC(=O)Cn1nnnc1CN(Cc1cccs1)Cc1cc2cc(C)ccc2[nH]c1=O,?,?,5.5,?,-57.5%,-1.0%
C=CCC1C=CC(Oc2ccc(F)cc2C)C(CO)O1 (stereo not given),.,.,.,.,.,2.6%[21 µM]
COc1ccc(CC(=O)NCCc2sc(-c3cccc(F)c3)nc2C)cc1,-27.1%,-27.0%,.,?,-11.2%,-0.6%
COc1cccc(C(=O)Nc2cc(-c3cn4cccnc4n3)ccc2C)c1OC,-14.3%,?,.,16.4µM*,-18.5%,1.1%
COc1ccc(NC(=O)CN(C)C(=O)c2cc(-c3ccco3)nc3ccccc23)cc1,?,?,-1.3,?,-35.3%,3.98µM*
COc1ccc(OC)c(N=c2oc3cc(O)ccc3cc2C(N)=O)c1,14.3%,14.6µM*,-23.1,?,-52.8%,-1.0%
O=C(c1ccc(Cl)cc1)C1CCN(C(=O)c2ccccc2)CC1,-29.5%,?,?,14.6µM*,-11.6%,.
COc1ccc(N(C)S(=O)(=O)c2cccc(C(=O)N3CCN(S(=O)(=O)c4ccc(C)cc4)CC3)c2)cc1,?,25.9µM*,-14.9,?,-5.6%,5.1%
O=C(Nc1ccc(Cl)cc1F)c1cc(S(=O)(=O)NCc2ccc3c(c2)OCO3)ccc1F,-27.4%,?,.,-7.7%,-32.0%,0.0%
COc1ccc(NC(=O)c2ccc(Br)o2)cc1,?,?,-9.3,?,-26.0%,5.1%
CC(=O)N1CCOc2cc(S(=O)(=O)NCc3ccccc3Cl)c(Cl)cc21,?,?,.,-25.5%,-8.6%,6.31µM*
CCN(c1ccc(OC)cc1)S(=O)(=O)c1nnc(NC(=O)c2ccccc2C)s1,-13.8%,?,.,-28.0%,-25.6%,-1.3%
Cc1ccc(SCCC(=O)N2CCN(S(=O)(=O)c3ccccc3)CC2)cc1,-12.0%,?,-5.0,?,-1.7%,0.9%
COC(=O)N[C@@H]1C[C@H]2[C@@H]3CC[C@H]4C[C@@H](OC)CC[C@]4(C)[C@H]3CC[C@]12C,?,?,50.6,?,0.6%,0.3%
CCCOc1ccccc1OCC(=O)N1CCN(S(=O)(=O)c2ccc(Cl)cc2)CC1,?,-26.5%,-3.1,-12.7%,-16.7%,0.1%
